Screening results as filed in PubChem.
Hits are enriched below; roughly 3.2% of the tested compounds scored in any of these assays.
FBPA coupling cs: coupling enzyme interference in Giardia aldolase counter-screen. activity change, negative = inhibition, % at 58.2 µM, hits read low. actives 0.67% (n = 290,000). coupling enzyme system counterscreen, AmpLite Red fluorescence; in the data active = activity change below about -30%
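Activity here indicates interference with the coupling reaction, not aldolase inhibition. Compounds at 57.5 uM final met coupling enzymes for 10 min at RT; substrate and AmpLite Red detection followed, with a 525/598 nm fluorescence read after 20 min.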
PLK1 PBD inh: inhibitors of human PLK1 polo-box domain binding; P53350; Plk1 PBD binding of FITC phosphopeptide, fluorescence polarization; Potency, µM, for the others: max response, negative = inhibition, actives largely listed as inhibitors; actives 2.8% (n = 360,000); also: potency is read from the fitted curve at half-maximal effect; series mostly up to about 57 µM; nearly all actives have a fitted effect of over 65% in size
USP2a inh: blocks human ubiquitin-specific protease USP2a; O75604; USP2 core, Ub-CHOP2 coupled fluorogenic reporter, 485/531; Potency, µM (doses to about 38.3 µM), for inactives: top-dose activity change, negative = inhibition, actives largely listed as inhibitors; actives 0.01% (n = 330,000); AID 463254;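 also: potency is read from the fitted curve at half-maximal effect; plate controls were DMSO wells for no effect and full inhibition by NEM control for full effect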
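USP2 core (10nM final) preincubated 30min RT with compound in 20mM Tris-HCl pH 8.0, 2mM CaCl2, 2mM beta-mercaptoethanol, 0.05% CHAPS; 25nM Ub-CHOP2 plus 25nM reporter substrate added, fluorescence (Ex485/Em531) read after 60min.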
USP1 inh: inhibitors of human USP1/UAF1 deubiquitinase. O94782. recombinant USP1/UAF1, Ub-Rhodamine cleavage fluorescence. Potency, µM (highest dose often 57.1 µM), without a hit: top-dose activity change, negative = inhibition, hits mostly inhibitors. actives 0.23% (n = 390,000); also: potency is read from the fitted curve at half-maximal effect; nearly all actives have a fitted effect of over 60% in size
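1 nM enzyme complex + cpd, 15 min RT; start with Ub-Rho 150nM final; kinetic fluorescence ex 480/em 540, 6 reads q60 s. Buffer 50mM HEPES pH 7.8, 0.5mM EDTA, 0.1 mg/ml BSA, 1mM TCEP, 0.01% Tween-20.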
GALK inhibitor: blocks human galactokinase activity | Purified GALK, Kinase-Glo residual ATP luminescence | Potency, µM (titrated, usually from 57.5 µM), for the others: top-dose activity change, negative = inhibition, most hits filed as inhibitors | actives 0.007% (n = 270,000); also: potency is read from the fitted curve at half-maximal effect
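Human GALK (5 nM) with 35 uM ATP and 100 uM galactose in 20 mM HEPES pH 8.0, 5 mM MgCl2, 60 mM NaCl, 1 mM DTT, 0.01% BSA. After 1 h at room temperature, leftover ATP was read by Kinase-Glo Plus luminescence.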
VDR inhibitor: inhibitors of human vitamin D receptor; P11473; VDR-SRC2-3 peptide fluorescence polarization, 2 h; Potency, µM, for the others: max response, negative = inhibition, most hits filed as inhibitors; actives 0.93% (n = 400,000); also: potency is read from the fitted curve at half-maximal effect
Target sequence (P11473 whole entry, looked up): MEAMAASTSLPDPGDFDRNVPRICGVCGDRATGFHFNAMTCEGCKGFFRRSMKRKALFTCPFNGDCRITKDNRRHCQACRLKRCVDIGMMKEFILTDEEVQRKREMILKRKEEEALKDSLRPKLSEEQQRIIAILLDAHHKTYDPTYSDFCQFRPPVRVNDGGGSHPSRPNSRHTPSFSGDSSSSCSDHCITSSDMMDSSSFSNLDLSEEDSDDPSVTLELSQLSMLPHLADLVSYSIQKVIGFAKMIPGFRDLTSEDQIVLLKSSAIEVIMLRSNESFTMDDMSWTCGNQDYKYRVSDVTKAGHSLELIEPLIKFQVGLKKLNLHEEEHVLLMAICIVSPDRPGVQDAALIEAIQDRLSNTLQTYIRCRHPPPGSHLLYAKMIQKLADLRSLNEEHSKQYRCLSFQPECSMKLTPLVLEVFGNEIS
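Two reagent solutions held at 4 deg C in the dark were dispensed, compounds pinned at 23 nl, and the mixture incubated 2 h at room temperature. Read-out: fluorescence polarization of VDR–SRC2-3 peptide binding.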
Numbers without * were called inactive; ? = inconclusive; . = no result shown; ! = not active in a repeat. Unless noted, calls follow the shape of the dose curve; as a rule, active = well fitted curve in the direction sought with a large enough effect; inconclusive = small, poorly fitted or top-dose-only effect, or another doubt; inactive = no such curve, though single readings can be large; an effect the other way counts as inactive or inconclusive. Unless noted, % is scaled to controls: 0 for no effect and ±100 for the full control effect.

SMILES	FBPA coupling cs	PLK1 PBD inh	USP2a inh	USP1 inh	GALK inhibitor	VDR inhibitor
CCOC(=O)C1=C(CC)Nc2ccccc2N/C1=N\S(=O)(=O)c1cc(Br)ccc1Br	13	21µM*	-4%	?	0%	-5%
Cn1c(=O)n(-c2ccc3c(c2)OCO3)c2nc(-c3ccccc3)nc(C(N)=O)c21	.	.	.	-23%	.	-22%
CCOC(=O)c1sc(NC(=O)C2c3ccccc3Oc3ccccc32)c(C#N)c1C	.	.	.	-32%	.	79µM*
COc1ccc([C@H]2CC(=O)C=C(c3cc(Cl)cc(Cl)c3)C2)cc1	.	-9%	-1%	-8%	.	-8%
CCC(=O)OC1(C)C(=O)C2=COC(c3ccc(OC)cc3)=CC2=C(Br)C1=O (centres undefined)	2	?	1%	35µM*	2%	?
O=C(Nc1cccc(C(=O)O)c1)/C(=C/c1ccc2c(c1)OCO2)NC(=O)c1cccc(Br)c1	31	-18%	1%	-12%	0%	12%
COCCNC(=O)C1(C)CCCN(CCSc2ccccc2)C1 (centres undefined)	.	-9%	.	.	.	.
Oc1c(C(c2cccs2)N2CCN(c3ccccc3)CC2)ccc2cccnc12 (centres undefined)	2	.	.	.	10%	.
COc1ccccc1C(=O)NNc1ncc(C)s1	-1	?	0%	-4%	-3%	?
Cc1ccc(NC(=O)c2cc3ccccc3oc2=N)cc1	2	0%	4%	-17%	-1%	-11%
CCOC(=O)/C(=C\c1ccccc1)C(=O)CCN1CCOCC1	.	6.7µM*	.	-22%	.	?
COc1cc(/C=C2\S/C(=N/S(=O)(=O)c3ccc(C)cc3)NC2=O)c([N+](=O)[O-])cc1OC	10	-5%	1%	-14%	-8%	-3%
COc1cc(OC)c(N(C)S(=O)(=O)c2cccc(C(=O)NC(C)C3CC4CCC3C4)c2)cc1Cl (centres undefined)	2	6%	3%	-19%	-2%	0%
O=c1c2c(-c3cccs3)csc2[nH]c(=S)n1-c1ccccc1	5	21µM*	1%	-19%	-5%	13%
Cc1ccc(C(=O)N2CCSC2=S)cc1	-4	?	10%	-7%	-2%	-16%
CCCC(=O)NCc1ccncc1	-1	.	-1%	.	10%	.
CNC(=O)CCn1nc(-c2ccc(C)cc2)c2ccccc2c1=O	2	3%	-1%	-14%	3%	-21%
S=C(NCc1ccco1)Nc1ccc(N2CCOCC2)cc1	-4	27µM*	3%	-6%	1%	?
CCOC(=O)/C(C#N)=C/c1cc2cc(C)c(C)cc2nc1Cl	0	-7%	0%	-27%	-2%	-15%
CCC(=O)Nc1c(C#N)c2nc3ccccc3nc2n1-c1ccccc1C	0	-7%	-1%	-14%	-1%	-12%
CCOC(=O)c1c(N)sn(-c2ccccc2C)c1=S	2	5.3µM*	-1%	-15%	6%	35µM*
COc1ccc(CNC(=O)CCNS(=O)(=O)c2cc(Br)cnc2N)cc1	.	3.4µM*	-2%	-26%	-2%	?
Cc1cccc2sc(=S)[nH]c12	.	21µM*	.	.	.	.
COc1ccc(CN2CCNC(=O)C2CC(=O)N(C)Cc2nccs2)cc1OC (centres undefined)	-4	-4%	2%	-28%	5%	17%
CN1/C(=C\C=C2/SC(=S)NC2=O)C(C)(C)c2ccccc21	-4	82%	?	25µM*	-1%	?
SMILES	FBPA coupling cs	PLK1 PBD inh	USP2a inh	USP1 inh	GALK inhibitor	VDR inhibitor
COc1cc(C(=O)NCCNC(=O)c2ccco2)cc(OC)c1OC	.	27µM*	.	-10%	.	?
CN(C)C(=O)c1ccc2c(c1[N+](=O)[O-])C(=O)c1ccccc1C2=O	-43*	-5%	3%	-7%	0%	-14%
CN(C)c1cccc2cccc(N(C)C)c12	-35*	-10%	0%	-8%	0%	-13%
O=c1cc(-c2ccccc2)[nH]n1-c1ccccc1	.	6%	.	-32%	.	6%
O=C1N=C(N2CCCC2)S/C1=C\c1ccccc1	4	30µM*	-1%	-12%	-4%	?
Cc1c(C(=O)N2CCOCC2)c(S(=O)(=O)Nc2ccc(Br)cc2F)c(C)n1C	-3	27µM*	2%	-12%	-1%	?
O=C(O)c1cccc(-c2ccc(/C=C3/SC(=Nc4ccccc4)N(Cc4cccnc4)C3=O)o2)c1	6	24µM*	3%	-7%	2%	-13%
COc1ccc(CCN2C(=O)C3C(C2=O)C2C=CC3C23CC3)cc1OC (centres undefined)	0	24µM*	-2%	-25%	9%	2%
O=C(N/N=C/c1ccccc1Cl)c1nc2ccc([N+](=O)[O-])cc2c(=O)[nH]1	-1	24µM*	2%	-11%	-1%	?
Cn1c(=O)c2c(nc(N3CCCCC3)n2CC(O)COc2ccccc2)n(C)c1=O (centres undefined)	2	-11%	0%	-5%	-3%	5%
Cc1snc(SCC(=O)c2ccc(F)cc2)c1C#N	1	-9%	-1%	-7%	-2%	0%
C=CCNC(=O)CSc1cc([N+](=O)[O-])cc(S(=O)(=O)Cc2ccccc2)c1	3	?	4%	-21%	2%	-28%
O=C(NCCCn1ccnc1)/C(=C\c1ccc(Br)cc1)NC(=O)c1ccccc1	.	11µM*	0%	-9%	-7%	?
O=C(O)c1nn(-c2ccccc2)ccc1=O	4	12µM*	5%	-11%	0%	-12%
COc1ccc(CN2CCCC(C(=O)N3CCCCC3)C2)c(OC)c1 (centres undefined)	-5	30µM*	1%	-9%	0%	?
CCOC(=O)c1sc(NC(=O)C2c3ccccc3Oc3ccccc32)c(C(=O)OCC)c1C	.	.	.	0%	.	-7%
CC(C)(C)OC(=O)CC(S(=O)(=O)c1ccccc1)S(=O)(=O)c1ccccc1	.	?	.	-20%	.	.
C=C1C(=O)O[C@@H]2[C@H]3O[C@]3(C)CC/C=C(\C)CC[C@@H]12	.	-1%	.	-20%	.	22µM*!
